A3A deaminase – APOBEC3A ssDNA deaminase inhibitors, primary screen, selectivity assay for APOBEC3G inhibitor project, biochemical, FAM/TAMRA oligo cleavage fluorescence | DNA dC->dU-editing enzyme APOBEC-3A (Homo sapiens), P31941 | inhibition, % at 20 µM | AID 493011, 2011 | recombinant A3A, FAM/TAMRA ssDNA deamination fluorescence | 330,000 tested, 0.41% active;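 active = at least 40% inhibition at 20 µM here, with at most 30% in a related deaminase screen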;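 also: plate controls were A3A with DMSO for no effect and wells lacking A3A enzyme for full effect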
Target sequence (P31941 whole entry, looked up): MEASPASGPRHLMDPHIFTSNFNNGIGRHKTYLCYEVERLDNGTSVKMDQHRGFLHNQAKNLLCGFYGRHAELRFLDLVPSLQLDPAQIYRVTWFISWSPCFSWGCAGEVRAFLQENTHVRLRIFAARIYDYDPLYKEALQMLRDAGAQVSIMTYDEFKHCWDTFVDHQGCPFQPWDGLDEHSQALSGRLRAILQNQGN
Yeast superoxide – reduction of superoxide in aged yeast, primary screen, HTS | S. cerevisiae aged cells, superoxide DHE fluorescence; hits give low values | 330,000 tested, 0.18% active | AID 2690, 2010 | superoxide response (% of plate mean), % at 10 µM;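 active = superoxide response under a set limit, about three screen SD below normal, cut at about 65% in these data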;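 also: yeast aged for seven days with compound at 30 °C before DHE staining; 100% = average MFI of all compound-treated wells on the plate with controls excluded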
APOBEC3G inh – APOBEC3G DNA deaminase inhibitors, primary screen, biochemical, fluorescence, single-stranded DNA substrate, uHTS. DNA dC->dU-editing enzyme APOBEC-3G (Homo sapiens), Q9HC16. recombinant A3G, ssDNA deamination FAM/TAMRA fluorescence. inhibition, % at 20 µM. 330,000 tested, 0.28% active. AID 493012, 2011;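 active = inhibition of at least 40% at 20 µM, with no more than 30% in the related APOBEC3A deaminase screen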;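 also: plate controls were DMSO wells with A3G for no effect and wells lacking A3G enzyme for full effect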
Target sequence (Q9HC16 whole entry, looked up): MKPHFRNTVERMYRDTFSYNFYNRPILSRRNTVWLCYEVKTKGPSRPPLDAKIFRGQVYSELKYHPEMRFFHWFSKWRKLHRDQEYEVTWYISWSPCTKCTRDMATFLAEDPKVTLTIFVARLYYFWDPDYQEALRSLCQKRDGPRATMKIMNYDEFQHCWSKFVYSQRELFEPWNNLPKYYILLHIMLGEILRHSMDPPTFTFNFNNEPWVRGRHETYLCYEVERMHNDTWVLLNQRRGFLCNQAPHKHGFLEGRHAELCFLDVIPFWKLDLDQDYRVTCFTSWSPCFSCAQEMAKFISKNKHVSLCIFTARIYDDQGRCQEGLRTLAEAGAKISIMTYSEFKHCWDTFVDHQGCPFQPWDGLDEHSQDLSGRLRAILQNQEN
PfG6PD inh – PfG6PD enzyme inhibitors, primary screen, biochemical, fluorescence intensity, uHTS; PfGluPho enzyme, NADPH resazurin-diaphorase fluorescence; glucose-6-phosphate dehydrogenase-6-phosphogluconolactonase (Plasmodium falciparum 3D7); 350,000 tested, 0.78% active; AID 504690, 2011; inhibition, % at 20 µM;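 active = inhibition reaching at least a set limit at 20 µM in the primary screen, cut at about 59% in these data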;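 also: 0% = DMSO wells with substrate and 100% = DMSO wells lacking glucose-6-phosphate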
PfM18AAP inh – PfM18AAP inhibitors, malaria aminopeptidase, primary screen, biochemical, QFRET, recombinant enzyme; 290,000 tested, 1.2% active; AID 1822, 2009; inhibition, % at 7.35 µM; H-Glu-NHMec fluorogenic cleavage;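 active = inhibition above the campaign mean inhibition over all tested compounds plus 3 SD, cut at about 28% in these data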;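 also: 0% = plate median of test compound wells and 100% = 2 mM ZnCl2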
A3A conf – APOBEC3A deaminase inhibitors, retest, confirmation, selectivity assay for APOBEC3G inhibitor project, biochemical, single concentration, fluorescence readout; shares compounds with A3A deaminase; recombinant A3A, ssDNA deaminase UDG fluorescence assay; inhibition, % at 20 µM; 1,400 tested, 63% active;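 active = inhibition reaching a set limit, 80% of the first screen's cutoff, at 20 µM in any replicate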;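 also: plate controls were DMSO wells with A3A for no effect and wells lacking A3A enzyme for full effect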
UDG A3A counter – E. coli UDG inhibitors, confirmation, counter-screen for APOBEC3A inhibitor project, biochemical, single concentration, fluorescence, FAM/TAMRA oligo. 1,000 tested, under 10 active. UDG counterscreen, FAM/TAMRA uracil oligo fluorescence. inhibition, % at 20 µM. shares compounds with A3A deaminase. AID 504714, 2011; call rule not given here
Starred values were filed as active, the others as inactive; nt = no result given. The list is not random: actives were taken first. Their share in the collection is about 2.4%.

SMILES	A3A deaminase	Yeast superoxide	APOBEC3G inh	PfG6PD inh	PfM18AAP inh	A3A conf	others
Cc1cccc(C)c1OCc1n[nH]c(=S)n1-c1ccccc1	-1	101	8	20	4	nt
COc1ccccc1CN(C)C(=O)COC(=O)c1ccc(Cl)nc1	-1	88	-9	-2	nt	nt
CCC1N=C(SC)NC(C)=C1C(=O)c1ccccc1 (stereo unspecified)	48*	81	19	-6	-8	35*	UDG A3A counter=-3
O=C(COC(=O)c1ccc(F)c(S(=O)(=O)N2CCOCC2)c1)Nc1ccc2[nH]c(=O)[nH]c2c1	42*	94	15	1	nt	42*	UDG A3A counter=-2
Cc1cc(Nc2ccccc2)nc(N2CCN(C(=O)c3ccc4c(c3)OCO4)CC2)n1	-2	97	-11	2	nt	nt
Oc1ccc2ccccc2c1/C=N/c1nc2c(s1)CCCC2	-2	98	17	43	15	nt
COc1ccccc1NS(=O)(=O)c1ccccc1C#N	0	125	-5	-10	-9	nt
O=C(Nc1ccccc1C(=O)O)c1cncc(Br)c1	58*	117	18	6	9	7
CNS(=O)(=O)c1cccc(C(=O)NCC(c2cccs2)N2CCOCC2)c1 (stereo unspecified)	-1	88	-5	4	nt	nt
CS(=O)(=O)c1ccccc1-c1nnc(NC(=O)Cc2ccccc2)o1	-6	86	-1	-5	5	nt
COC(=O)c1c(C)nc2ccccc2c1C(=O)O	2	103	9	6	-6	nt
Cc1cccc(NC(=O)CSCC(=O)Nc2cc(Cl)ccc2N2CCN(C)CC2)c1	51*	103	7	18	8	26
N#CC1(NC(=O)COc2ccccc2[N+](=O)[O-])CCCCC1	48*	89	3	0	nt	22
O=C(CSc1nnnn1Cc1ccccc1)N1CCN(c2ccccc2)CC1	47*	96	13	-3	0	27
CCC1(c2ccccc2)NC(=O)N(CC(=O)Nc2cccnc2Cl)C1=O (stereo unspecified)	0	100	-2	-11	nt	nt
CCOc1ccc(N(CC(=O)Nc2ccc(OC)cc2)C2=NC3CS(=O)(=O)CC3S2)cc1 (stereo unspecified)	-2	99	-16	10	4	nt
C[n+]1ccccc1/C=C/c1ccc2ncccc2c1	75*	98	18	5	3	75*	UDG A3A counter=0
Cc1cc(/C=C(\C#N)C(=O)NCc2ccccc2)c(C)[nH]1	nt	nt	nt	11	nt	nt
CCOC(=O)C1CCN(C(=O)Nc2ccc3oc(C)nc3c2)CC1	-3	98	-8	17	12	nt
O=C(NC(=S)Nc1ccccc1C(=O)O)c1cncc(Br)c1	41*	99	12	55	6	18*	UDG A3A counter=-3
Cc1nc(N(C)C2CCCCC2)c2nnn(Cc3ccc(F)cc3)c2n1	nt	nt	nt	29	nt	nt
CCC(C)Sc1nnc(Cc2cc(=O)[nH]c(=O)[nH]2)n1-c1ccc(OC)cc1 (stereo unspecified)	63*	116	-4	10	2	-2	UDG A3A counter=-2
CCN1C(=NCCCCO)N[C@@H](c2cccc(C(F)(F)F)c2)C(C(=O)OC)=C1C	50*	104	6	-5	-2	61*	UDG A3A counter=-2
C[C@@H]1CN([C@H](C)CO)C(=O)c2cc(Br)cnc2O[C@@H]1CN(C)C(=O)NC1CCCC1	nt	nt	nt	-4	nt	nt
Cc1c(Br)c(-c2n[nH]c(=S)n2Cc2ccco2)nn1C	0	89	36	24	19	nt
SMILES	A3A deaminase	Yeast superoxide	APOBEC3G inh	PfG6PD inh	PfM18AAP inh	A3A conf	others
O=C(O)CCC1(C(=O)O)CCC(=O)c2ccccc21 (stereo unspecified)	nt	nt	nt	-2	nt	nt
CC(NC(=O)c1cc2cc(Br)ccc2oc1=N)c1ccccc1 (stereo unspecified)	2	113	0	10	-1	nt
CCc1c(-c2n[nH]c(=S)n2Cc2ccccc2)csc1C	0	101	0	2	13	nt
CCn1c(SCC(=O)N2CCN(c3ccc(Cl)cc3)CC2)nc2ccccc2c1=O	44*	95	18	4	2	66*	UDG A3A counter=-1
CCOc1ccc(Br)cc1S(=O)(=O)Nc1cccc(S(=O)(=O)N(C)C)c1	-3	96	-7	-5	-3	nt
CC1=C(C(=O)N(C)C)CC(CC(=O)NCc2cccc3ccccc23)C(=O)N1CCCN1CCCC1=O (stereo unspecified)	nt	nt	nt	-3	nt	nt
Cc1cccc2nc(C(=O)Nc3cc(Cl)ccc3-n3cncn3)cn12	49*	83	9	36	nt	36*	UDG A3A counter=-1
C[C@@H]1CN([C@H](C)CO)C(=O)CCCn2cc(nn2)CO[C@H]1CN(C)C(=O)Nc1cccc(Oc2ccccn2)c1	nt	nt	nt	-10	nt	nt
COCc1nc2sc(C)c(C)c2c(=O)[nH]1	2	102	0	13	-4	nt
CCN1C(=NCCCOC(C)C)N[C@@H](c2ccccc2)[C@H](C(=O)OC)[C@H]1C	44*	93	14	-5	nt	61*	UDG A3A counter=-2
CCN(CC(=O)Nc1c(F)cccc1F)C(=O)CCNS(=O)(=O)c1ccc(C)c(C)c1	49*	95	-9	5	nt	5	UDG A3A counter=0
CCn1c(CCc2nc3ccccc3[nH]2)n[nH]c1=S	-2	97	19	23	17	nt
CSc1ccc(S(=O)(=O)N2CCC(C(=O)NCC3CCCO3)CC2)cc1 (stereo unspecified)	63*	103	11	17	-1	56*	UDG A3A counter=2
CCc1n(CC(O)COC2CCCCC2)c2ccccc2[n+]1C (stereo unspecified)	67*	98	20	-2	-8	71*	UDG A3A counter=-2
CCOC(=O)c1[nH]ncc1CN1CCc2ccc(NC(=O)C3CCCO3)cc2C1 (stereo unspecified)	54*	97	-8	-2	3	-7	UDG A3A counter=-3
Cc1ccc(C)c(NC(=O)NNS(=O)(=O)c2ccc(C)c(C)c2)c1	-1	109	-3	-10	0	nt
